In PubChem BioAssay AID1117361 (Southern Research Institute, 2015):
The campaign covered roughly 3,600 compounds. About 900 (25%) were called active. A selection follows. Potency and affinity values are given separately. Unmarked numbers belong to inactive results. How the calls were made is not given here.

biological target: Protein Tat (Human immunodeficiency virus type 1 group M subtype B (isolate HXB2)) (UniProt P04608); experiment: inhibitors of Tat binding to TAR RNA, dose response, counter-screen for Vif-APOBEC3G degradation inhibitor project, biochemical, fluorescence polarization, FAM-labeled TAR RNA (AID 1117361); conditions: outcome: dose series up to 100 µM unless noted; series mostly up to 100 µM; inhibition: at the top concentration

Row | SMILES | inhibition [%] | outcome
1 | CCOC(=O)c1cc2c(n(-c3ccccc3)c1=O)CC(C)(C)CC2=O | 4.34 | –
2 | CC1Cc2ccccc2N1C(=O)C1CCN(S(=O)(=O)Cc2ccccc2)CC1 (stereo not given) | 1.36 | –
3 | CC1Cc2ccccc2N1Cc1nc2cc(C(F)(F)F)ccc2c(=O)[nH]1 (stereo not given) | 12.8 | –
4 | CCOc1cccc(C(=O)Nc2ccccc2OC(F)F)c1 | 4.34 | –
5 | CCC1(CC)C(=O)NC(=O)NC1=NCCc1ccc(O)cc1 | – | inactive
6 | Cc1noc(C)c1S(=O)(=O)Nc1ccc2c(c1)C(=O)N([C@@H](C)CO)C[C@H](C)[C@@H](CN(C)Cc1ccc(C(F)(F)F)cc1)OCCCC[C@H](C)O2 | 0.33 | –
7 | COc1cccc(-c2nc(-c3cccs3)no2)c1 | 2.47 | –
8 | CCCCCOc1ccc(C2C(C(C)=O)=C(C)Nc3ncnn32)cc1OC (stereo not given) | 0.68 | –
9 | N#Cc1ccccc1NC(=O)CNc1ccc(Cl)c(C(F)(F)F)c1 | 19.8 | –
10 | Cc1ccc(NC(=O)CCCCCC2NC(=O)NC2C)cc1 (stereo not given) | 4.05 | –
11 | CC1CC(C)CN(C(=O)CSCC(=O)O)C1 (stereo not given) | – | inactive
12 | CC(C)C(c1nnnn1C1CCCCC1)N1CCN(c2ncccn2)CC1 (stereo not given) | – | inactive
13 | O=C(CSc1c(Cl)cccc1Cl)N1CCC(c2nc3ccccc3s2)CC1 | 2.7 | –
14 | CCN1CCC(=NNC(=O)CC23CC4CC(CC(C4)C2)C3)CC1 | 21.8 | –
15 | CCCCCCNS(=O)(=O)c1ccccc1Br | – | inactive
16 | CCCC1(C(=O)O)NC(c2ccc(OC)cc2O)C2C(=O)N(c3ccc(OC)cc3)C(=O)C21 (stereo not given) | 6.08 | –
17 | Cc1cccc2sc(NNC(=O)c3ccc(S(=O)(=O)N4CC(C)CC(C)C4)cc3)nc12 (stereo not given) | 14 | –
18 | Cc1cc(NC(=O)CC(CN(C)S(=O)(=O)c2ccccc2)c2ccccc2)no1 (stereo not given) | 6.08 | –
19 | COc1cccc(-c2nnc(SCC(=O)N3CCOCC3)o2)c1 | 1.36 | –
20 | Cc1occc1-c1nnc(SCC(=O)N(C)C)o1 | 5.46 | –
21 | COc1ccc(N(C(=O)c2ccccc2OC)C2C=CS(=O)(=O)C2)c(OC)c1 (stereo not given) | 6.08 | –
22 | COc1ccc(S(=O)(=O)N(CC(=O)O)c2ccccn2)cc1 | 3.41 | –

Row | SMILES | inhibition [%] | outcome
23 | O=[N+]([O-])c1ccccc1NC(=S)N/N=C/c1ccc(O)c(O)c1 | 7.42 | –
24 | Cn1ccnc1Sc1ccc(/C=N/NC(=O)c2ccccc2O)cc1[N+](=O)[O-] | – | inactive
25 | Cc1cc(NC(=O)Cn2cnc3c(nnn3-c3cccc(F)c3)c2=O)no1 | – | inactive
26 | C/C(=N\OCC(=O)NC12CC3CC(CC(C3)C1)C2)c1cc2ccccc2o1 | – | inactive
27 | CC1CCC(NC(=O)CCS(=O)(=O)c2ccc3c(c2)CCN3C(=O)C2CC2)CC1 (stereo not given) | 4.12 | –
28 | CN1CCN(NC(=O)c2ccc(S(=O)(=O)N3CC4(C)CC3CC(C)(C)C4)cc2)CC1 (stereo not given) | – | inactive
29 | COc1cc(NC(=O)CCn2c(=O)[nH]c3ccsc3c2=O)cc(OC)c1 | 6.14 | –
30 | O=C(O)CCCCC1SCC2NC(=O)NC21 (stereo not given) | – | inactive
31 | CCCN(CCC)CCCNC(=O)c1cn(CCOC)c(=O)c2c1c1ccccc1n2C | 4.73 | –
32 | Cc1cc(NC(=O)C2CCCC2)n(-c2nc3ccccc3[nH]2)n1 | 19 | –
33 | O=C1CCCCC1Oc1ccc2ccc(=O)oc2c1 (stereo not given) | 0.33 | –
34 | CSc1ccc(C2C(C#N)=C(N)Oc3c2ccc(=O)c2c(C)oc(C)c32)cc1 (stereo not given) | 6.82 | –
35 | Cc1cc(-c2[nH]nc3c2C(c2cccc(O)c2)C(C#N)=C(N)O3)c(C)s1 (stereo not given) | 14.3 | –
36 | N=C(N)c1ccc(N=Nc2c(O)ccc3c2[nH]c2ccccc23)cc1 | – | inactive
37 | CCOC(=O)CSc1nc(CC)nc2ccccc12 | – | inactive
38 | CCOC(=O)c1cc2ccc(OC)c(OC)c2c(=O)s1 | 8.11 | –
39 | CC(c1nnnn1C1CCCCC1)N(Cc1ccccc1)Cc1cccnc1 (stereo not given) | – | inactive
40 | Cc1cccc(C(=O)Nc2nnc(Cc3c[nH]c4ccccc34)s2)c1 | – | inactive
41 | CCNS(=O)(=O)c1ccc(-c2ccc(-n3cnnn3)cc2)cc1 | – | inactive
42 | CC(=O)c1ccc(S(=O)(=O)Nc2cccc(-c3ccc(N4CCOCC4)nn3)c2)cc1 | – | inactive
43 | CCC(C)n1c(-c2cccc(S(=O)(=O)N3CCOCC3)c2)n[nH]c1=S (stereo not given) | – | inactive
44 | O=C(Oc1cccnc1)c1ccc(Cl)cc1 | 4.77 | –

Row | SMILES | inhibition [%] | outcome
45 | Cc1ccc(S(=O)(=O)N2CCCC2C(=O)N(C)Cc2cccs2)cc1 (stereo not given) | 2.03 | –
46 | Cc1cc(O)c(C(C)C)cc1NC1=NS(=O)(=O)c2ccccc21 | 6.82 | –
47 | CCCCS(=O)CC(O)COCC (stereo not given) | – | inactive
48 | Cc1cc(Cl)c(S(=O)(=O)NCC2CCCO2)cc1OCC(=O)NC1CCCCC1 (stereo not given) | – | inactive
49 | CC(C)(C)c1ccccc1OCCOCCSc1ncccn1 | 5.46 | –
50 | O=C(CCCc1ccccc1)N1CCN(c2ccc([N+](=O)[O-])cc2)CC1 | 6.82 | –
51 | CC(C)OC(=O)/C(=C\C=C\c1ccccc1)NC(=O)c1ccccc1 | 3.38 | –
52 | O=C(CCc1ccc(S(=O)(=O)N2CCOCC2)cc1)OCc1nc2ccccc2s1 | – | inactive
53 | O=C1c2ccccc2C(Nc2ccc(F)c(Cl)c2)N1c1ccccn1 (stereo not given) | 12.2 | –
54 | CCn1c(SCC(=O)n2c(C)c(C)c3ccccc32)nnc1-c1ccco1 | 19.8 | –
55 | NC(=O)c1ccccc1NC(=O)/C=C/c1ccc(Cl)cc1 | – | inactive
56 | CCCCC(=O)Nc1ccc(NC(=O)c2ccc3c(c2)OCO3)cc1OC | 1.35 | –
57 | CCn1c(-c2csc(-c3ccc(Cl)cc3)n2)n[nH]c1=S | 0.68 | –
58 | COc1ccc(N2CCC(CNS(=O)(=O)c3cccc(C(F)(F)F)c3)C2)cc1 (stereo not given) | – | inactive
59 | COc1ccc(NC(=O)CN2CCN(c3ccc(F)cc3)CC2)cc1Cl | – | inactive
60 | COc1ccc(-c2nc(C#N)c(NCc3ccccc3Cl)o2)cc1OC | – | inactive
61 | O=C(c1cccc(C(F)(F)F)c1)C1CCCN(C(=O)CCCN2CCCC2=O)C1 (stereo not given) | 0.82 | –
62 | CCc1nnc(NC(=O)c2ccc(-c3ccccc3Cl)o2)s1 | 3.38 | –
63 | CCOC(=O)C1CC(CN2C(=O)c3ccccc3C2=O)OC1=O (stereo not given) | – | inactive
64 | CCOC(=O)c1c(C)nn(Cc2cccc(Cl)c2)c1N | 1 | –
65 | Nc1ncnc2c1cnn2C1CCCCC1 | 6.6 | –
66 | S=c1[nH]nc(COc2ccc(Cl)cc2)n1Cc1ccccc1 | 14.8 | –

Row | SMILES | inhibition [%] | outcome
67 | COc1ccccc1N1CCN(CCc2n[nH]c(=S)n2-c2ccccc2)CC1 | 2.03 | –
68 | O=C1N(Cc2cccnc2)C[C@@H]2C[C@@H](c3ccc4nsnc4c3)N3CCC[C@@]123 | 5.77 | –
69 | COc1cccc(C(=O)N2CCN(Cc3nc(CC4CC4)no3)CC2)c1 | 1.65 | –
70 | O=C1CCCC(O)=C1C=Nc1ccc(O)cc1 | 21.1 | –
71 | COc1ccc(N=CC2=C(O)CCCC2=O)cc1 | 3.38 | –
72 | CC1CN(C(=O)COC(=O)Cc2ccc(Cl)cc2)CC(C)O1 (stereo not given) | – | inactive
73 | CCCCn1c(C)nc2c(=O)n(C)c(=O)[nH]c21 | 4.05 | –
74 | CCN(CC)CCN1C(=O)C(=O)/C(=C(/O)c2ccc(C)cc2)C1c1ccncc1 (stereo not given) | – | inactive
75 | CCCc1nc2ccccc2c(C(=O)OCC(=O)N2CCc3ccccc32)c1CC | 4.09 | –
76 | CC(OC(=O)/C=C/c1ccco1)C(=O)NC1CCCCC1 (stereo not given) | – | inactive
77 | CN(C1CCCCC1)S(=O)(=O)c1cccc(C(=O)OCC(=O)NC2CCCc3ccccc32)c1 (stereo not given) | – | inactive
78 | Cc1nc2ccc(NC(=O)c3cc(S(=O)(=O)N4CCOCC4)ccc3C)cc2s1 | – | inactive
79 | COc1ccc(OCCOC(=O)c2cccc(-n3cnnn3)c2)cc1 | 8.78 | –
80 | COc1ccc(C(C)(C)C)cc1NC(=O)C1C2C=CC(C2)C1C(=O)O (stereo not given) | – | inactive
81 | Cc1cc(-c2ccco2)n(-c2ccccc2)n1 | 19.1 | –
82 | c1coc(-c2nc3nc4ccccc4n3nc2-c2ccco2)c1 | 3.67 | –
83 | O=C(Nc1nc(-c2ccco2)c(-c2ccco2)s1)c1ccc(F)cc1F | 26.4 | –
84 | Cc1nc2nc(-c3ccco3)nn2c(C)c1Cl | 5.68 | –
85 | CC1CCc2nc(NC(=O)c3ccco3)sc2C1 (stereo not given) | 0.68 | –
86 | O=C1CN(C(=O)COC(=O)c2oc3ccccc3c2COc2ccccc2)c2ccccc2N1 | 2.7 | –
87 | Cc1cc(C(=O)Nc2c(C)cccc2C)n(-c2ccccc2)n1 | – | inactive
88 | Cc1ccc(NC(=O)CSc2nnc([C@H](C)NC(=O)OC(C)(C)C)o2)c(C)c1 | – | inactive

Row | SMILES | inhibition [%] | outcome
89 | Cn1c2ccccc2c2c(C(=O)O)cn(C3CCCC3)c(=O)c21 | 10.1 | –
90 | CCC(=O)N1CCc2cc(S(=O)(=O)NCCC(=O)NC3CCCc4ccccc43)ccc21 (stereo not given) | 12.2 | –
91 | COc1ccc(N(C(=O)c2ccco2)S(=O)(=O)c2cc(Cl)c(Cl)cc2Cl)cc1 | 2.7 | –
92 | O=C(O)CCC(=O)NNC(=O)CCC(=O)NCc1ccccc1 | – | inactive
93 | CC(c1ccccc1)N(C)CC(=O)NC(=O)NCCC1=CCCCC1 (stereo not given) | – | inactive
94 | O=C(NCc1cccs1)c1ccc2c(c1)ncn2C1CCCC1 | 2.05 | –
95 | Cc1cccc2c1N(CCCOc1ccc(C(C)(C)C)cc1)C(=O)C2=O | – | inactive
96 | CCOC(=O)c1cc2sc(C)cc2n1CC(=O)N1CCN(C(=O)c2ccco2)CC1 | 7.43 | –
97 | O=C(CSc1nc2cc(Cl)ccc2s1)N1CCN(C(=O)c2ccco2)CC1 | 8.78 | –
98 | COc1ccccc1CN(C)C(=O)CN1CCN(C(=O)c2cccs2)CC1 | 3.3 | –
99 | Cc1nn(-c2ccccc2)c(C)c1/C=N/NC(=O)c1cc(-c2ccccc2)n[nH]1 | 4.09 | –
100 | COc1ccccc1NS(=O)(=O)c1cccc2cccnc12 | 4.05 | –
101 | Cn1c(=O)cc(NCc2ccccc2)[nH]c1=O | 4.05 | –
102 | O=C(NCC1CCCO1)C1CCCN(Cc2cnn(-c3ccccc3)c2-n2cccc2)C1 (stereo not given) | 5.41 | –
103 | Cc1ccc2[nH]c(=O)c(CN(Cc3ccco3)C(=O)c3ccncc3)cc2c1 | – | inactive
104 | COc1ccc2nc3oc(C(=O)N4CCCCC4)cc3cc2c1 | 1.36 | –
105 | Cc1ccc(NC(=O)COc2ccccc2C(=O)Nc2ccccc2)cc1Cl | 7.5 | –
106 | O=C(CCCCCCC(=O)NCc1ccccc1)NCc1ccccc1 | 8.35 | –
107 | COc1cc(NC(=O)Cc2ccccc2)cc(OC)c1 | 4.77 | –
108 | CC(C)Cn1c2c(c(O)c(C(=O)Nc3nccs3)c1=O)CCCC2 | – | inactive
109 | COc1ccc(-c2[nH]c3ccccc3c2SCCN)cc1 | – | inactive
110 | Cc1nnc(N2CCc3ccccc3C2)[nH]c1=O | 8.87 | –
